An excerpt weighted towards active compounds, which were near 3.9% of everything screened.
BoNT-F LC inh: inhibitors of Botulinum neurotoxin F light chain protease; Multiplex microsphere protease cleavage assay, flow cytometry; inhibition, % at 10 µM; 360,000 compounds, 0.22% hits; in the data active = inhibition above about 35%, passing the limit was not always enough; inconclusive = no clear call, values can overlap the other calls; also: plate controls were buffer without enzyme for full effect and enzyme alone for no effect
Anthrax LF prot: blocks Bacillus anthracis lethal factor protease; multiplex microsphere protease cleavage assay, LF; inhibition, % at 10 µM; 360,000 compounds, 0.12% hits; AID 588501; also: plate controls were buffer without enzyme for full effect and enzyme alone for no effect
Target sequence (P15917 whole entry, looked up): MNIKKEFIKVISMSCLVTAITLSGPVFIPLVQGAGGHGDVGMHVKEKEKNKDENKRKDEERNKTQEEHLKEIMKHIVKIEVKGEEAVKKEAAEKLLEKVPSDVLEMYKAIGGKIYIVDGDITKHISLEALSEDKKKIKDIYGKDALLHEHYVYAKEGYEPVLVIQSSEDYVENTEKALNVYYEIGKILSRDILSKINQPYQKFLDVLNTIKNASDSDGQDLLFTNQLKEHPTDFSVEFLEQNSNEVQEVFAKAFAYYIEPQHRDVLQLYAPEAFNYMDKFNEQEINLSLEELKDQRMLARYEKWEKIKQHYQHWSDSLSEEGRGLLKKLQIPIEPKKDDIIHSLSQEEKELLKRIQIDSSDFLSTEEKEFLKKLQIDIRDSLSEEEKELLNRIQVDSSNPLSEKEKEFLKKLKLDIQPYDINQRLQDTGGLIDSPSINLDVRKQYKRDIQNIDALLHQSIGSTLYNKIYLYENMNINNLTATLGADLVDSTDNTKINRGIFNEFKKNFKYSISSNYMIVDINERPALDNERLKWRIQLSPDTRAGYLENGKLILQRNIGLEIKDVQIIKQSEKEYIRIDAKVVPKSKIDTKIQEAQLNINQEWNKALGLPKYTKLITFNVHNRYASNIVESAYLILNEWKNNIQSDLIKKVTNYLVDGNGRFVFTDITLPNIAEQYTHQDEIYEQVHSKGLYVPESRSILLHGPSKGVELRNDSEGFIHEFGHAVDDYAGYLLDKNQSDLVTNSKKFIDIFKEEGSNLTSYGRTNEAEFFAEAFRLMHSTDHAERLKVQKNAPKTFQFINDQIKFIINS
CCHF vOTU inh: blocks the CCHF virus ovarian tumor domain protease; 370,000 compounds, 0.55% hits; AID 651958; inhibition, % at 11.5 µM; CCHFV vOTU protease, Pep-AMC fluorescence; in the data active = inhibition above about 30%; also: 0% = vehicle wells with enzyme and 100% = no enzyme wells
3CLpro inhibitor: SARS-CoV 3CLpro protease inhibition | P0C6X7 | recombinant SARS-CoV 3CLpro, quenched FRET peptide cleavage | inhibition, % at 6 µM | 290,000 compounds, 0.14% hits | AID 1706; in the data active = inhibition above about 12%
BoNT A protease: blocks Botulinum neurotoxin A light chain protease; 360,000 compounds, 0.17% hits; AID 588499; inhibition, % at 10 µM; multiplex microsphere protease substrate cleavage, flow cytometry; also: plate controls were buffer without enzyme for full effect and enzyme alone for no effect
Bead autofluor: compound fluorescence in toxin protease inhibitor counterscreen; AID 624483; 360,000 compounds, 3.1% hits; compound autofluorescence counterscreen, microsphere flow cytometry; stronger effect = higher value; fluorescence intensity (concentration not given with the values); in the data active = fluorescence intensity above about 16000; inconclusive = no clear call, values can overlap the other calls
* hit, by the source's call; ? = inconclusive; nt = no result given. Rule as the data show it, unless noted: active = inhibition above about 30%; inconclusive = no clear call, values can overlap the other calls; inactive = below that.

SMILES	BoNT-F LC inh	Anthrax LF prot	CCHF vOTU inh	3CLpro inhibitor	BoNT A protease	Bead autofluor
CC(C)CSc1ncccc1-c1nc2ccccc2[nH]1	nt	nt	1.4	nt	nt	nt
CCOC(=O)CC[C@@H]1CC[C@]2(CCCN(C(=O)c3ccc4ccccc4n3)C2)O1	nt	nt	1.2	nt	nt	nt
C[C@H](N)c1nnc(SCC(=O)N(C)C)o1	-2.4	-0.7	2.9	-8.3	-1.7	20911*
Nc1ccc2ncccc2c1	16.7	-20.5	15.1	-3.2	?	17386*
CC1=NNC(=O)C1CCC(=O)N/N=C\c1ccccc1[N+](=O)[O-] (stereo unspecified)	0.1	-0.8	-1.7	2.1	?	22394*
O=C1CCCC2=C1C(c1cccs1)Nc1ccc3ncccc3c12 (stereo unspecified)	-1.0	2.7	-4.4	-2.7	?	23605*
CN1CCN(C2=C(Cl)C(=O)N(C3CCCCC3)C2=O)CC1	-4.8	14.6	7.2	-0.4	10.8	8680
Cc1ccc(P(=O)(CO)c2ccc(C)cc2)cc1	-2.7	-0.9	-5.8	0.3	-0.7	16417*
NC(=O)c1ccc(NC(=O)CSc2nnc(-c3ccc4c(c3)OCO4)o2)cc1	-5.8	-4.0	-4.2	nt	-0.5	3974
Cc1ccc(-c2cc(-c3nnc(SCC(=O)N4CCOCC4)n3N)[nH]n2)cc1	nt	nt	-0.9	nt	nt	nt
CC1(C)CC(=O)C(C=Nc2ccc(Cl)cn2)=C(O)C1	9.0	-0.4	4.5	-2.8	0.3	4505
COC(=O)[C@]12C[C@H](CC(=O)NCC3CCCCC3)C(=O)N(Cc3cccc4ccccc34)C1=C[C@H](COCc1ccccc1)O[C@@H]2C	nt	nt	7.4	nt	nt	nt
Clc1ccc([C@H]2OC[C@@]3(CNC4CCCCC4)CS[C@H](c4ccc(Cl)cc4)N23)cc1	nt	nt	10.0	nt	nt	nt
Fc1ccccc1-c1n[nH]c(=S)n1N=Cc1ccc(OCc2ccccc2)cc1	nt	nt	13.9	nt	nt	nt
Cn1cccc1C(=O)OCC(=O)c1c[nH]c2ccccc12	3.1	-2.2	8.5	nt	0.5	4120
CCOC(=O)C1=C(CN2c3ccccc3CC2C)NC(=O)NC1c1ccccc1 (stereo unspecified)	15.9	43.9*	8.4	0.3	54.5*	2062
COCCCNC(=O)C[C@H]1C[C@@]2(C(=O)OC)C(=C[C@H](C3CCCC3)O[C@@H]2C)N(Cc2ccc(Cl)cc2Cl)C1=O	nt	nt	12.7	nt	nt	nt
CC(C)CN1CN2CCc3ccccc3C2CS1(=O)=O (stereo unspecified)	nt	nt	-8.7	nt	nt	nt
O=C(NCc1ccccn1)Nc1ccc2c(c1)OCO2	-0.5	-1.5	-6.9	-1.1	-2.7	17706*
CC(=O)Nc1ccc(-c2cn3c(n2)SCC3)cc1	-11.6	2.8	6.3	4.7	-2.1	4127
C=CCNC(=O)c1oc2ccc(S(=O)(=O)N(CC)CC)cc2c1C	-5.1	-2.1	-5.1	5.5	-4.0	24786*
CCN1CCN(C(=S)c2ccc(OCC(=O)N3CCOCC3)cc2)CC1	-2.0	-2.2	4.7	2.8	1.3	19327*
CN(C)C(=O)CSc1nnc([C@@H](N)Cc2ccccc2)o1	-2.9	-3.4	1.3	-7.2	-1.0	22809*
O=C1N/C(=C/c2cccn2-c2ccc(F)cc2)C(=O)N1Cc1ccccc1	-3.2	-3.6	2.1	5.3	?	23854*
O=C(Nc1cccnc1)c1cnn2cccnc12	-6.9	-9.6	11.1	-4.0	-1.8	9535
SMILES	BoNT-F LC inh	Anthrax LF prot	CCHF vOTU inh	3CLpro inhibitor	BoNT A protease	Bead autofluor
CCCC(=O)NC(C)C(c1cccs1)N1CCN(C)CC1 (stereo unspecified)	3.0	-5.7	-9.0	-5.6	0.5	10835
CC(C)C(=O)Nc1ccc(C(=O)NNC(=O)CCCOc2ccc(Cl)cc2Cl)cc1	-3.0	-3.1	-5.6	3.0	?	24267*
O=C1CSC(c2cccnc2)N1c1ccccc1 (stereo unspecified)	-3.8	-4.5	-8.1	-2.8	0.2	5962
O=C1c2ccccc2C(=O)N1CCc1nc(-c2ccc(Cl)cc2)no1	1.5	-34.8	2.9	4.7	2.1	21023*
CCOc1ccc(S(=O)(=O)NCCC2=CCCCC2)c2ccccc12	-4.2	-1.5	5.5	0.1	?	24639*
COC(=O)c1nc(NC(=O)c2ccc(Br)cc2)n[nH]1	-7.8	0.9	6.0	1.4	0.1	2334
COC(=O)[C@H](CCSC)NC(=O)Nc1ccc(C)c(C)c1	5.2	1.5	-8.0	2.5	4.2	21760*
CS(=O)(=O)NC1CCN(Cc2ccccc2)CC1	-4.8	0.9	4.8	2.8	?	22396*
CCC(=NCCCN(CC)CC)c1c(O)n(-c2ccccc2)c(=O)[nH]c1=O	-2.9	0.7	-0.2	-0.8	-2.0	24318*
Cc1ccc(OCC(=O)N2CCN(C3=NS(=O)(=O)c4ccccc43)CC2)cc1	-2.6	-2.3	-15.2	-3.0	-0.4	20779*
O=C(CSc1nnc(-c2cccc(Cl)c2)o1)Nc1ccc2c(c1)OCCO2	-1.0	-5.2	11.6	0.6	?	22299*
CN(Cc1ccccc1)C(=O)OCc1cn(Cc2ccccc2F)nn1	nt	nt	-15.4	nt	nt	nt
COC(=O)[C@]12C[C@H](CC(=O)N3CCSCC3)C(=O)N(CCc3ccc(OC)c(OC)c3)C1=C[C@H](C(C)C)O[C@@H]2C1CC1	nt	nt	6.9	nt	nt	nt
COCn1c(-c2cccc(Br)c2)nc2ccccc21	-0.4	-4.8	-4.0	4.7	?	19656*
CCCN(C(=O)C1CCCN(c2ncnc3c2nc2n3CCCCC2)C1)c1ccccc1C (stereo unspecified)	nt	nt	7.4	nt	nt	nt
COc1ccc(/C(O)=C(\C#N)c2nc3ccccc3n2C)cc1OC	5.3	1.7	20.3	1.1	?	21521*
CC(C)c1nc2oc3ccccc3c(=O)c2c(=O)n1-c1ccccc1	4.5	-17.4	nt	1.3	6.0	17355*
CCOC(=O)Nc1ccc(S(=O)(=O)N2CCC(c3nc4ccccc4[nH]3)CC2)cc1	4.6	2.3	-8.0	nt	0.4	2803
COc1ccccc1OCC(=O)N/N=C1/SCC(=O)N1Cc1ccccc1	2.4	-1.2	8.6	6.1	2.3	22284*
COCc1cc(=O)[nH]c(/N=C(\N)Nc2ccc(Cl)c(Cl)c2)n1	-57.0	?	-9.8	1.9	-8.4	3843
CCC(C)(C)NC(=O)C1CCN(c2nc(C)cc(C)n2)CC1	-0.7	-0.7	4.0	-5.6	-1.3	16929*
CCOC(=O)C1CCN(C(c2cc3ccc(C)cc3[nH]c2=O)c2nnnn2C2CCCCC2)CC1 (stereo unspecified)	1.3	0.7	0.3	-0.8	-3.4	28733*

High-throughput results: PubChem, several laboratories
